Reference: PubChem BioAssay (NCI)
About 79,000 compounds went through this panel and 15% of them were active in at least one assay; those are over-represented in the sample as a whole. Calls of active or inactive are those of the source. No stated cut-off is given here; in the data, active means growth inhibition above about 70%; inactive means the rest.

Key:
[1] = NCI Yeast Anticancer Drug Screen. Data for the mec2-1 strain (AID 157); details: S. cerevisiae mec2-1 strain, stronger effect = higher value
In short: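 Each compound was tested on mec2-1 yeast, a strain altered in DNA damage repair or cell cycle control. Growth inhibition is reported relative to vehicle.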

[2] = NCI Yeast Anticancer Drug Screen. Data for the rad14 strain (AID 159);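 further: 0% = growth of vehicle-treated control cultures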; details: S. cerevisiae rad14 strain growth inhibition, stronger effect = higher value
In short: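 Growth inhibition vs vehicle controls; genetically altered yeast strain (DNA damage repair defect) treated with test compounds.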

[3] = NCI Yeast Anticancer Drug Screen. Data for the sgs1 mgt1 strain (AID 161);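 further: 0% = growth of cultures given vehicle only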; details: S. cerevisiae sgs1 mgt1 strain, stronger effect = higher value
In short: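 Test agents were incubated with a DNA-repair-mutant yeast strain. Growth was then read and compared against vehicle-treated controls.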

[4] = NCI Yeast Anticancer Drug Screen. Data for the CLN2oe strain (AID 163);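 further: 0% = growth of vehicle-only control cultures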; details: S. cerevisiae CLN2oe strain, stronger effect = higher value
In short: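 First, the altered yeast strain was treated with each compound; second, its growth was measured; finally, inhibition was derived by comparison with vehicle controls.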

[5] = NCI Yeast Anticancer Drug Screen. Data for the cln2 rad14 strain (AID 165);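 further: 0% = growth equal to vehicle treated cultures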; details: S. cerevisiae cln2 rad14 strain, stronger effect = higher value
In short: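 Test compounds were added to cln2 rad14 yeast cultures; inhibition of growth was then determined by comparison with vehicle treatment.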

[6] = NCI Yeast Anticancer Drug Screen. Data for the bub3 strain (AID 167); details: S. cerevisiae bub3 mutant strain, stronger effect = higher value
In short: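 Readout: yeast growth inhibition, expressed relative to vehicle-only wells. The test organism is a mutant strain from a panel with lesions in DNA repair or checkpoint genes.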

[7] = NCI Yeast Anticancer Drug Screen. Data for the wt2 strain (AID 169);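 further: 0% = growth of vehicle-treated yeast cultures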; details: S. cerevisiae wt2 strain growth inhibition, stronger effect = higher value
In short: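 The panel's yeast strains carry defined changes in DNA repair or cell cycle genes. Each strain is grown with compound, and growth loss is scored relative to vehicle.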

[8] = NCI Yeast Anticancer Drug Screen. Data for the mlh1 strain (AID 171);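 further: 0% = growth of vehicle-treated control cultures of the same strain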; details: S. cerevisiae mlh1 strain growth inhibition, stronger effect = higher value
In short: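 Inhibition values reflect reduced yeast growth in the presence of compound, referenced to vehicle controls, using a strain chosen for its alteration in DNA repair or cell cycle control.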

[9] = NCI Yeast Anticancer Drug Screen. Data for the sgs1 strain (AID 173);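 further: 0% = growth of vehicle-only control cultures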; details: S. cerevisiae sgs1 mutant, stronger effect = higher value
In short: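 Vehicle-treated cultures served as reference for growth inhibition of a yeast strain altered in DNA damage repair or cell cycle control after compound exposure.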

[10] = NCI Yeast Anticancer Drug Screen. Data for the mlh1 rad18 strain (AID 175); details: S. cerevisiae mlh1 rad18 strain growth inhibition, stronger effect = higher value
In short: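 Inhibition values reflect reduced growth of mutant yeast versus vehicle-treated controls following compound exposure; the mutations affect DNA damage repair.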

[11] = NCI Yeast Anticancer Drug Screen. Data for the rad18 strain (AID 177); details: S. cerevisiae rad18 mutant growth inhibition, stronger effect = higher value
In short: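 Steps: expose repair-mutant yeast to compound; measure growth; express as inhibition relative to vehicle control.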

[12] = NCI Yeast Anticancer Drug Screen. Data for the rad52 strain (AID 147);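 further: 0% = growth of vehicle-treated control cultures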; details: S. cerevisiae rad52 mutant growth inhibition, stronger effect = higher value
In short: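 Inhibition of yeast growth, referenced to vehicle controls, was the measured output for a strain with defective DNA damage repair.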

[13] = NCI Yeast Anticancer Drug Screen. Data for the rad50EPP+ strain (AID 151);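 further: 0% = growth of vehicle-treated control cultures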; details: S. cerevisiae rad50 mutant strain, stronger effect = higher value
In short: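 Genetically defined yeast (rad50EPP+, DNA damage repair alteration) is grown with compound, and inhibition of growth is expressed relative to vehicle-treated controls.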

[14] = NCI Yeast Anticancer Drug Screen. Data for the rad50 strain (AID 155);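 further: 0% = growth of vehicle-only cultures of the same strain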; details: S. cerevisiae rad50 strain growth inhibition, stronger effect = higher value
In short: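 Readout: growth inhibition relative to vehicle-treated cultures. Compound exposure was carried out in a genetically defined yeast strain deficient in DNA damage repair.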

[15] = at 5.0 µM (retest, dose inferred, filed as 0.5)
[16] = at 50.0 µM (retest, dose inferred, filed as 5.0)

Measured: growth inhibition

Cc1nc2ccc(NCCN(C)C)c3c(=O)c4ccccc4n1c23
active: [10]; at 50.0 µM 78.9%
inactive: [1]; at 100.0 µM 37% | [2]; at 1.2 µM 6% | [2]; at 3.7 µM 11% | [2]; at 11.0 µM 6% | [2]; at 33.0 µM 12% | [2]; at 100.0 µM 20% | [3]; [15] 1% | [3]; [16] 15% | [3]; at 50.0 µM -6.05% | [4]; at 1.2 µM 5% | [4]; at 3.7 µM 22% | [4]; at 11.0 µM 20% | [4]; at 33.0 µM -2% | [4]; at 100.0 µM 19% | [5]; [15] 10% | [5]; [16] 25% | [5]; at 50.0 µM 10.2% | [6]; at 1.2 µM 5% | [6]; at 3.7 µM 4% | [6]; [15] -10% | [6]; at 11.0 µM 9% | [6]; at 33.0 µM 11% | [6]; [16] 21% | [6]; at 50.0 µM -2.7% | [6]; at 100.0 µM 9% | [7]; at 1.2 µM -32% | [7]; at 3.7 µM -38% | [7]; at 11.0 µM -43% | [7]; at 33.0 µM -39% | [7]; at 100.0 µM -19% | [8]; at 1.2 µM 27% | [8]; at 3.7 µM 31% | [8]; at 11.0 µM 33% | [8]; at 33.0 µM 27% | [8]; at 100.0 µM 38% | [9]; at 1.2 µM 23% | [9]; at 3.7 µM 33% | [9]; at 11.0 µM 24% | [9]; at 33.0 µM 24% | [9]; at 100.0 µM 35% | [10]; [15] 11% | [10]; [16] 43% | [11]; at 1.2 µM 8% | [11]; at 3.7 µM 23% | [11]; at 11.0 µM 29% | [11]; at 33.0 µM 39% | [11]; at 100.0 µM 51%

O=C1C=CC(=O)N1c1ccc(Br)cc1Cl
inactive: [14]; [15] 15% | [14]; [16] 51% | [1]; [15] 44% | [1]; [16] 42% | [4]; at 1.2 µM 63% | [10]; [15] 22% | [10]; [16] 42%
active: [12]; at 1.2 µM 91% | [12]; at 3.7 µM 101% | [12]; at 11.0 µM 99% | [12]; at 33.0 µM 99% | [12]; at 100.0 µM 99% | [13]; at 1.2 µM 90% | [13]; at 3.7 µM 102% | [13]; at 11.0 µM 100% | [13]; at 33.0 µM 99% | [13]; at 100.0 µM 99% | [14]; at 1.2 µM 99% | [14]; at 3.7 µM 101% | [14]; at 11.0 µM 100% | [14]; at 33.0 µM 100% | [14]; at 50.0 µM 92.2% | [14]; at 100.0 µM 99% | [1]; at 1.2 µM 97% | [1]; at 3.7 µM 101% | [1]; at 11.0 µM 100% | [1]; at 33.0 µM 99% | [1]; at 50.0 µM 93.7% | [1]; at 100.0 µM 99% | [2]; at 1.2 µM 99% | [2]; at 3.7 µM 102% | [2]; at 11.0 µM 100% | [2]; at 33.0 µM 100% | [2]; at 100.0 µM 100% | [3]; [15] 101% | [3]; [16] 98% | [4]; at 3.7 µM 101% | [4]; at 11.0 µM 99% | [4]; at 33.0 µM 99% | [4]; at 100.0 µM 99% | [5]; [15] 73% | [5]; [16] 100% | [6]; at 1.2 µM 98% | [6]; at 3.7 µM 101% | [6]; [15] 101% | [6]; at 11.0 µM 99% | [6]; at 33.0 µM 100% | [6]; [16] 98% | [6]; at 100.0 µM 99% | [7]; at 1.2 µM 76% | [7]; at 3.7 µM 101% | [7]; at 11.0 µM 99% | [7]; at 33.0 µM 99% | [7]; at 100.0 µM 99% | [8]; at 1.2 µM 96% | [8]; at 3.7 µM 101% | [8]; at 11.0 µM 100% | [8]; at 33.0 µM 97% | [8]; at 100.0 µM 99% | [9]; at 1.2 µM 92% | [9]; at 3.7 µM 102% | [9]; at 11.0 µM 99% | [9]; at 33.0 µM 99% | [9]; at 100.0 µM 99% | [10]; at 50.0 µM 92.7% | [11]; at 1.2 µM 85% | [11]; at 3.7 µM 99% | [11]; at 11.0 µM 99% | [11]; at 33.0 µM 93% | [11]; at 100.0 µM 99%
